Compounds with a hit are over-represented: about 2.1% of the library has one in this group of screens.
aSyn yeast inh – rescues yeast growth from alpha-synuclein toxicity; 0.14% of 370,000 active; Yeast expressing alpha-synuclein, growth rescue, BacTiter-Glo, 24 h; Potency, µM (titrated, usually from 46.1 µM), for the others: top-dose growth rescue (activation), usual class: activators; also: % of control where 0% means no effect; nearly all actives have a fitted effect of over 65% in size
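Rescue of yeast growth: cells expressing toxic alpha-synuclein, induced in galactose at OD600 0.02, incubated with compound 24 h at 30 C. ATP luminescence quantified growth; inhibitors of toxicity appear as activators.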
Abeta yeast res – restores growth of yeast expressing A-beta42 peptide. AID 1347071. yeast expressing A-beta42, growth rescue, OD600, 48 h; response scale: 0% DMSO, 100% iron-clioquinol control. 0.063% of 410,000 active. Potency, µM (titrated, usually from 46.1 µM), most hits filed as activators; also: nearly all actives have a fitted effect of over 55% in size
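Yeast growth medium received pinned compounds, then yeast cells expressing toxic A-beta were added; plates incubated at 30 C for 48 hr. Growth read as absorbance at 600 nm, normalized to DMSO and equimolar FeCl3 plus clioquinol controls.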
FUS yeast rescue – suppressors of FUS proteinopathy in yeast. S. cerevisiae FUS-expressing, growth rescue, OD600, 24 h. Potency, µM (doses to about 76.6 µM), usual class: activators. 0.24% of 390,000 active;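 also: plate controls were DMSO vehicle for no effect and reference control for full effect; nearly all actives have a fitted effect of over 55% in size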
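Toxicity suppression screen in FUS-yeast. Cells induced with 2% galactose, starting OD 0.005, treated 24hr at 30C with compounds at multiple final concentrations; growth by OD600.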
TDP43 rescue – rescues yeast growth from TDP-43 toxicity; TDP-43 expressing yeast growth rescue, BacTiter-Glo, 24 h; Potency, µM (series often up to 46.1 µM), for inactives: at the top dose growth rescue (activation), actives largely listed as activators; 1.8% of 410,000 active; also: % of control where 0% means no effect; nearly all actives have a fitted effect of over 50% in size
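Yeast cells expressing TDP-43 under galactose induction are exposed to compounds for 24 hr at 30 deg C. BacTiter-Glo luminescence measures growth, so protective compounds score as activators.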
Starred values were filed as active, the others as inactive; [ ] = dose if it differs, or a comment. Calls follow the shape of the dose curve; as a rule, active = well fitted curve in the direction sought with a large enough effect; inconclusive = small, poorly fitted or top-dose-only effect, or another doubt; inactive = no such curve, though single readings can be large; an effect the other way counts as inactive or inconclusive. Potency is read from the fitted curve at half-maximal effect.

Screening COc1ccc(OC)c2sc(NNC(=O)C3COc4ccccc4O3)nc12 (configuration not stated) returned aSyn yeast inh 5%, Abeta yeast res inconclusive, FUS yeast rescue inactive and TDP43 rescue 6.3µM*.
`CN1CCCN(C(=O)c2cc(=O)[nH]c3ccccc23)c2nc3ccccc3nc21` gave aSyn yeast inh -12%, Abeta yeast res inactive, FUS yeast rescue inactive and TDP43 rescue 13%.
CCCCCCCC/C=C\CCCCCCCC(=O)NCc1ccc(O)c(OC)c1 was read as aSyn yeast inh 2%.
Screening COCCNc1cc(N2CCN(C3CCCCC3)CC2)c2noc3c2c1C(=O)c1ccccc1-3 returned Abeta yeast res inactive, FUS yeast rescue inactive and TDP43 rescue 9%.
S=C(NC1CC1)SCc1ccco1 was read as aSyn yeast inh 7%, Abeta yeast res inactive, FUS yeast rescue inactive and TDP43 rescue 28µM*.
For O=C(Cn1nnc(-c2ccc(N3CCOCC3)cc2)n1)c1cccc(F)c1 the results were FUS yeast rescue inactive.
Screening O=C(COc1ccc(Cl)cc1Cl)OCC(=O)c1ccc[nH]1 returned aSyn yeast inh 1%, Abeta yeast res inactive, FUS yeast rescue inactive and TDP43 rescue 18%.
COCO[C@@H]1CC(CO)=C[C@H]2OCO[C@H]21 was read as FUS yeast rescue inactive.
`COc1ccc(-c2csc(Nc3ccccc3)n2)cc1` gave aSyn yeast inh -27%, Abeta yeast res inconclusive, FUS yeast rescue inactive and TDP43 rescue 10µM*.
Screening O=S(=O)(NCc1ccccc1)c1ccc(-c2cnc(C3CC3)o2)cc1 returned aSyn yeast inh 4%, Abeta yeast res inactive, FUS yeast rescue inactive and TDP43 rescue 5%.
For Cc1ccc(Cn2c(C)c(C(=O)NCc3ccc4c(c3)OCO4)sc2=O)cc1 the results were aSyn yeast inh -2%, Abeta yeast res inconclusive, FUS yeast rescue inactive and TDP43 rescue 25µM*.
Screening COc1cc(C(=O)Oc2c(Sc3ccc(C)cc3)c(C)nn2-c2ccccc2)cc(OC)c1OC returned Abeta yeast res inactive, FUS yeast rescue inactive and TDP43 rescue 22µM*.
For CCN1C(Br)=CCc2ccccc21 the results were aSyn yeast inh 0%.
For Cc1nc2scc(C)n2c(=O)c1S(=O)(=O)Nc1ccc(N2CCN(S(C)(=O)=O)CC2)cc1 the results were aSyn yeast inh inconclusive, Abeta yeast res inconclusive, FUS yeast rescue inactive and TDP43 rescue 16µM*.
For O=C(OC12CCCN(C1)/C(=C/c1cccc(Cl)c1)C2)c1ccco1 (configuration not stated) the results were FUS yeast rescue inactive.
`S=C(Nc1ccccn1)Nc1ccccc1Cl` gave aSyn yeast inh -4%, Abeta yeast res inactive, FUS yeast rescue inactive and TDP43 rescue 16µM*.
Screening COc1cc2ncc(S(=O)(=O)c3ccccc3)c(N3CCC4(CC3)OCCO4)c2cc1OC returned aSyn yeast inh 0%, Abeta yeast res inactive, FUS yeast rescue inactive and TDP43 rescue inconclusive.
Screening CSc1ccc(NC(=O)C2(C)CCN2C(=O)c2sccc2C)cc1 (configuration not stated) returned aSyn yeast inh 2%, Abeta yeast res inactive, FUS yeast rescue inactive and TDP43 rescue 35µM*.
Screening Cc1cccc(NC(=O)C2C3C=CC(C4CC34)C2C(=O)O)c1 (configuration not stated) returned aSyn yeast inh 9%, Abeta yeast res inactive, FUS yeast rescue inactive and TDP43 rescue inconclusive.
For COc1cccc(CNc2ccccc2O)c1OCc1ccccc1F the results were aSyn yeast inh 0%, Abeta yeast res inactive, FUS yeast rescue 20µM* and TDP43 rescue -8%.
Screening Cc1cn2c(=O)cc(COC(=O)c3cccc(NC(=O)C(C)Oc4ccccc4)c3)nc2s1 (configuration not stated) returned Abeta yeast res inactive, FUS yeast rescue inactive and TDP43 rescue 21%.
`Cc1c(C=O)c2ccccn2c1C(=O)c1ccc(F)cc1` gave aSyn yeast inh 16µM*, Abeta yeast res inactive, FUS yeast rescue inactive and TDP43 rescue -25%.
Screening Cc1cccc(NC(=O)CC2C(=O)OCCN2Cc2ccccc2)c1 (configuration not stated) returned Abeta yeast res inactive, FUS yeast rescue inactive and TDP43 rescue 14µM*.
For Cc1ccc(F)c(S(=O)(=O)NC(=O)C2(C)CCN2C(=O)C2(c3ccc(Cl)cc3)CCC2)c1 (configuration not stated) the results were aSyn yeast inh -5%, Abeta yeast res inactive, FUS yeast rescue inactive and TDP43 rescue inconclusive.
CCOc1ccc(-n2c(SCC(=O)Nc3ccc(OCc4ccccc4)cc3)nnc2-c2ccc(Cl)cc2)cc1 was read as FUS yeast rescue inactive.
CCOC(=O)c1cc(S(=O)(=O)N2CCN(c3ccc(C)cc3C)CC2)[nH]n1 was read as Abeta yeast res inactive, FUS yeast rescue inconclusive and TDP43 rescue 14µM*.
Screening O=C(N/N=C/C(Br)=C/c1ccccc1)c1ccccc1F returned aSyn yeast inh -16%, Abeta yeast res inactive, FUS yeast rescue inactive and TDP43 rescue 14µM*.
For COc1ccc2c(c1OC)C(=O)NC(C)=C(C(=O)OC(C)(C)C)C2O (configuration not stated) the results were aSyn yeast inh 16µM*, Abeta yeast res inactive, FUS yeast rescue inactive and TDP43 rescue 16%.
`COc1ccc(CC2CCN(c3ncnc4sccc34)CC2)cc1` gave FUS yeast rescue inactive.
COc1ccc(C(=O)N[C@@H]2CC[C@@]34CCCN3C(=O)CCC[C@H]4[C@H]2C)cc1 was read as FUS yeast rescue inactive.
O=C(CNS(=O)(=O)c1cccs1)N1CCN(c2ncccn2)CC1 was read as FUS yeast rescue inactive.
O=C(O)CSc1nc2ccccc2nc1N1CCCCC1 was read as Abeta yeast res inactive, FUS yeast rescue inactive and TDP43 rescue 20µM*.
COc1ccc(Nc2nnc(SCC3CCCO3)s2)cc1 (configuration not stated) was read as aSyn yeast inh -10%, Abeta yeast res inactive, FUS yeast rescue inactive and TDP43 rescue 28µM*.
`Cc1ccc(CSCCC(=O)NCc2ccc(F)cc2Cl)cc1` gave Abeta yeast res inactive, FUS yeast rescue inactive and TDP43 rescue 22µM*.
CCCCCCCCN1CN2Cc3ccccc3C2CS1(=O)=O (configuration not stated) was read as FUS yeast rescue inactive.
`O=C(OCn1nnc2ccccc2c1=O)c1ccc(O)cc1` gave aSyn yeast inh inconclusive, Abeta yeast res inactive, FUS yeast rescue inactive and TDP43 rescue 22%[9.22 µM].
CSc1ccccc1NC(=S)NCc1ccc(Cl)cc1 was read as aSyn yeast inh -1%, Abeta yeast res 16µM*, FUS yeast rescue inactive and TDP43 rescue inconclusive.
